Compound activity (PubChem BioAssay)
DRD3 agonist – agonists of human D3 dopamine receptor; D3R DiscoveRx beta-arrestin cells, luminescence, 90 min; max activation, %; 410,000 tested, 0.58% active; AID 652048; in the data active = max activation above about 30%; note: 0% is about no effect
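Agonist-mode cell screen: cells plated at 1500/well and incubated overnight at 37 °C, then exposed to library compounds for 90 min at 37 °C. Detection reagent was added for 30–60 min at room temperature, and luminescence was read.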
DRD3 antagonist – D3 dopamine receptor (human) antagonism; P35462; D3R cells, DiscoveRx beta-arrestin luminescence, antagonist mode; hits give low values; max response, negative = inhibition, %; 360,000 tested, 2.5% active; in the data active = max response below about -50%; inconclusive = no clear call, values can overlap the other calls; note: % is set by controls: 0 for no effect and ±100 for the full control effect
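Cells plated overnight at 1500 cells/well, then exposed to library compounds with dopamine controls for 90 minutes at 37 degrees C. DiscoveRx reagent added for 30–60 minutes at room temperature; luminescence read, quantitative HTS format.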
B2AR arrestin – beta2AR (human) beta-arrestin recruitment activity; P07550; beta-arrestin recruitment to beta2AR, cell-based reporter; Potency, µM (series often up to 46.1 µM), without a hit: top-dose activation, most hits filed as activators; 330,000 tested, 0.02% active; AID 492947; active = well fitted activation curve with a large enough effect; inconclusive = small, poorly fitted or top-dose-only effect;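 note: potency is the fitted concentration of half-maximal effect; 0% = DMSO controls and full agonism = EC100 isoproterenol or metaproterenol; nearly all actives have a fitted effect of over 65% in size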
TSHR antag – human thyrotropin receptor antagonism; 330,000 tested, 0.2% active; activity change, negative = inhibition, % at 11.5 µM; AID 504810; P16473; TSHR-expressing cells, TSH-stimulated cAMP HTRF, 2 h; hits give low values;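 active = activity change below a set negative limit, meaning inhibition stronger than a set level, cut at about -70% in these data; inconclusive = activity change between two set negative limits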; note: % is set by controls: 0 for no effect and ±100 for the full control effect
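Freshly harvested TSHR cells receive pin-tooled compound, then EC80 TSH at 4nM final. After 2 hours at 37 deg C, antibody in lysis buffer and cAMP-d2 are added; 30 minutes at ambient temperature precede the HTRF read.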
* hit, by the source's call; u = inconclusive; x = no result shown. An excerpt weighted towards active compounds, which were near 2.9% of everything screened.

SMILES	DRD3 agonist	DRD3 antagonist	B2AR arrestin	TSHR antag
CCN1CCN(C(=O)c2ccc(Sc3ccccc3Cl)c([N+](=O)[O-])c2)CC1	-8	u	0%	6
CCN(CC)S(=O)(=O)c1ccc(C(=O)NCCSc2c(-c3ccc(F)cc3)[nH]c3ccccc23)cc1	-4	x	x	x
NC(=O)C1CCN(c2nc(-c3cccc([N+](=O)[O-])c3)cs2)CC1	x	x	x	-7
COc1ccc(-c2cc(C(=O)N3CCN(c4ccccn4)CC3)c3ccccc3n2)cc1	33*	17	0%	-3
CCNC(=O)N(CC)C[C@H]1N[C@@](Cc2ccccc2)(C(=O)OC)[C@H]2C(=O)N(C)C(=O)[C@@H]12	46*	-7	-2%	6
CCCCOCCCNC(=O)C[C@@H]1C[C@@]2(C(=O)OC)CCCCC=C2N(Cc2ccco2)C1=O	-1	-12	x	x
O=C(NC(NC(=S)Nc1ccccc1Cl)C(Cl)(Cl)Cl)c1cccc(Cl)c1 (centres undefined)	-4	u	0%	-35
Oc1cccc(-c2nc3c4c(ncn3n2)-c2ccccc2CC42CCCC2)c1	83*	212	0%	-4
Cc1cc(=O)n(CC(=O)N2CCCCC2)c2c1c(C)nn2C	-4	x	x	x
CCN(CC)S(=O)(=O)c1cccc(NC(=O)Nc2cccc(C(F)(F)F)c2)c1	3	34	0%	-74*
CCCCc1nc2ccccc2n2c(-c3ccc(C)cc3)c3c(=O)n(C)c(=O)n(C)c3c12	-14	x	x	x
COc1ccccc1N1CCN(C2CCCN(C(=O)c3cc(C(C)C)on3)C2)CC1 (centres undefined)	-2	-62*	x	x
O=C(CN1CCCCCC1)Nc1cccc([N+](=O)[O-])c1	-7	-83*	0%	19
CCC1=NN(C(=O)C(=O)NCCc2ccccc2)C(O)(C(F)(F)F)C1 (centres undefined)	-16	-65*	0%	-10
CCN(c1ccccc1C)S(=O)(=O)c1nnc(NC(=O)c2ccccc2C)s1	-18	x	x	x
CC(=O)N1CCN(c2ccc(NC(=O)c3ccc(Cl)cc3)cc2)CC1	3	26	-1%	-14
CC1C/C(=N/N2C(=O)CSC2=S)CC(C)(C)C1 (centres undefined)	-7	-63*	0%	4
CCc1ccc(N2CCN(CCNC(=O)Nc3ccccc3)CC2)cc1	-16	-72*	0%	0
CCCCCCCCCCCCCCCCCCNC(=O)OC1CCN(C(=O)OC[C@H](COC(=O)N(Cc2cccc[n+]2CC)C(=O)c2ccccc2OC)OC)CC1	-23	x	x	x
COC(=O)c1cccc(NC2=NS(=O)(=O)c3ccccc32)c1	3	x	x	x
COc1ccccc1CNC(=O)CC1N=C2c3ccccc3N=C(SCC(=O)Nc3ccc(F)cc3)N2C1=O (centres undefined)	-29	x	x	x
CC(C)c1ccc(C2N3CC4(C)CN2CC(c2ccccc2)(C3)C4=O)cc1 (centres undefined)	-21	x	x	x
COc1c(C)cc(S(=O)(=O)Nc2cccc(-c3ccc(N4CCOCC4)nn3)c2)c(C)c1C	-14	x	x	x
Cc1ccc(S(=O)(=O)N2CCC(C(=O)OCC(=O)N(C)C3CCS(=O)(=O)C3)CC2)cc1C (centres undefined)	1	4	0%	-3
Cc1[nH]n(-c2ccccc2)c(=O)c1/C=N/n1c(C)nc2ccccc2c1=O	4	-52*	0%	6
SMILES	DRD3 agonist	DRD3 antagonist	B2AR arrestin	TSHR antag
C=CCNCCCOc1ccc(Cl)cc1Br	-15	-67*	-1%	3
O=C1C(=O)N(CCS(=O)(=O)c2ccccc2)c2ccc(Cl)cc21	-23	-75*	0%	-7
COc1ccc(/C=C/C(=O)c2c(C)nc3ccccn23)cc1	38*	16	-1%	-5
CC(=O)Nc1ccc(OCc2cn(CC(=O)c3ccc(O)cc3)nn2)cc1	-21	-114*	x	x
O=C(CCc1nnc2n(Cc3ccc(Cl)cc3)c(=O)c3ccccc3n12)N1CCN(c2ccccn2)CC1	5	18	0%	-134*
S=c1[nH]nc(-c2ccco2)n1-c1cccc2ccccc12	1	-74*	0%	-5
Cc1cc(OCC(=O)N2CCOCC2)c(C(C)C)cc1Cl	-10	-77*	0%	3
Oc1ccc(N=Nc2nc(-c3ccccc3)c(-c3ccccc3)[nH]2)cc1	-9	-53*	2%	-18
CS(=O)(=O)N1CCN(C2C3CC4CC(C3)CC2C4)CC1 (centres undefined)	-16	0	0%	2
COCCCNC(=O)CSc1nc(-c2ccc(OC)cc2)[nH]c1-c1ccc(OC)cc1	-5	x	x	x
CC(=O)N=c1sc(S(N)(=O)=O)nn1C	-91	-121*	-1%	-19
COc1ccccc1-c1nc2c(c(SCC(=O)Nc3ccc(C)c(C)c3)n1)Cc1c(CO)cnc(C)c1O2	4	x	x	x
Cc1ccccc1C(=O)Nc1nnc(S(=O)(=O)N(C)Cc2ccc(Cl)cc2)s1	5	x	x	x
Cc1nc2ncnn2c(C)c1Cc1ccccc1Cl	5	-82*	0%	-11
CCc1c(C)sc(NC(=O)c2cccs2)c1C(=O)OC(C)C	3	-54*	-1%	-4
CC(=O)c1cccc(NC(=O)c2ccc(CN3CCc4ccccc4C3)cc2)c1	-30	-89*	0%	-25
CCN(CC)C(=O)c1sc2c(c1C)c(=O)n(-c1ccc(C)c(C)c1)c(=O)n2CC(=O)Nc1ccc(OC)cc1OC	-11	x	x	x
O=C(NC(c1ccc(Cl)cc1)c1ccsc1)C1CCN(Cc2cccc(C(F)(F)F)c2)CC1 (centres undefined)	-21	-93*	x	x
COc1cc2oc3cc(C#Cc4ccc(N)cc4)ccc3c(=O)c2cc1OC	57*	103	x	x
CN(Cc1ccccc1O)CC1CCCN(CCc2ccc(Cl)cc2)C1 (centres undefined)	-6	-55*	0%	9
CCN(c1cccc(C)c1)S(=O)(=O)c1cc2c(cc1C)n(C)c(=O)c(=O)n2C	14	x	x	x
Cn1nc(-c2ccc(C(=O)NCCO)cc2)c2ccccc2c1=O	-8	-19	5.6µM*	20
Cc1ccc(C(=O)/C=C\C(=O)c2ccc(C)cc2)cc1	-4	1	5%	3
Cc1sc2nc(C)n(/N=C/c3ccccc3O)c(=O)c2c1C	35*	41	0%	-15
Clc1ccc2scc(CN3CCCCC3)c2c1	-58	-88*	-1%	-5
COc1cc2nc(SCC(=O)Nc3cccc(C)c3)n3nc(CCn4c(C)nc5ccccc54)nc3c2cc1OC	-15	x	x	x
CC1CCc2c(sc3ncnc(NCCN4CCOCC4)c23)C1 (centres undefined)	-7	-71*	0%	0
CC1(c2nnc(-c3ccncc3)o2)CC(c2ccc(Cl)cc2)=NO1 (centres undefined)	5	17	x	x
CCOc1ccc(C(=O)NC(=S)Nc2cccc(NC(=O)c3ccco3)c2)cc1[N+](=O)[O-]	-8	-69*	0%	-7
COc1cccc(CNC(=O)NCc2noc3ccc(C)cc23)c1	6	x	x	x
